Laboratory results published in PubChem BioAssay (NCATS).
Records with an inconclusive call do not appear. A number with no mark means an inactive call. The source made the active and inactive calls. Calls follow the shape of the dose curve; as a rule, active = well fitted curve in the direction sought with a large enough effect; inconclusive = small, poorly fitted or top-dose-only effect, or another doubt; inactive = no such curve, though single readings can be large; an effect the other way counts as inactive or inconclusive.

Test system: Zika virus NS2B-NS3 protease
Test: Primary screen GU AMC qHTS for Zika virus inhibitors (AID 1347154); also: nearly all actives have a fitted effect of over 70% in size; also: potency is read from the fitted curve at half-maximal effect;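 as to activity change, negative = inhibition: 0% = no-inhibitor control and -100% = no-enzyme control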
Settings: Zika NS2B-NS3 unlinked protease, AMC fluorogenic substrate; series mostly up to 54.1 µM; activity change, negative = inhibition: at the top concentration
How it was run: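 Fluorogenic AMC-substrate cleavage by noncovalent NS2B-NS3 protease complex (25 nM, pH 8.0 Tris buffer with Tween 20) followed for 15 minutes at room temperature (~20% conversion). Percent inhibition from ex340/em450 signal change, fitted by 4-parameter Hill equation.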

Row | Structure (SMILES) | activity change, negative = inhibition | Potency
1 | O=[N+]([O-])c1nccn1CO[C@@H](CO)[C@H](O)CO | -1.31% | –
2 | O=C1CC[C@H](C(=O)N2CCCCC2)N1 | -5.47% | –
3 | CCC(C(=O)NC(=O)NC(C)=O)c1ccccc1 (stereo not drawn) | 0.513% | –
4 | CC(=O)OCC(=O)Nc1cc(C#N)cc(NC(=O)COC(C)=O)c1Cl | -1.09% | –
5 | Nc1cccc2c(N)cccc12 | – | 36.9 µM (active)
6 | CCOC(=O)c1ccc(NC(=O)CN2CCCCC2)cc1 | -0.422% | –
7 | CC(C)(C)c1nnc(NS(=O)(=O)c2ccccc2)s1 | -5.73% | –
8 | CCOC(=O)c1ccc(OCCN2C[C@H](O)[C@@H](O)[C@H](O)[C@H]2CO)cc1 | 3.38% | –
9 | O=C(O)CNC(=O)CNC(=O)CNC(=O)CSC(=O)c1ccccc1 | -1.51% | –
10 | CC(=O)Nc1ccn(C2COC(COC(=O)c3ccccc3)O2)c(=O)n1 (stereo not drawn) | 0.531% | –
11 | O=C(O)Cc1ccccc1Oc1ccc(Cl)cc1Cl | 0.733% | –
12 | C=CCOc1cc(Cl)ccc1C(=O)NCCN(CC)CC | -5.15% | –
13 | Nc1c(NC/C=C\COc2cc(CN3CCCCC3)ccn2)c(=O)c1=O | -2.44% [at 25.8 µM] | –
14 | C[N+](C)(CCOc1ccccc1)Cc1cccs1 | -1.95% | –
15 | CO[C@]1(NC(=O)CSC(F)F)C(=O)N2C(C(=O)O)=C(CSc3nnnn3CCO)CO[C@H]21 | 0.63% | –
16 | Cc1cccc(N(C)C(=S)Oc2ccc3c(c2)CCC3)c1 | -11.7% | –
17 | CN1CCC(N(Cc2cccs2)c2ccccc2)CC1 | -8.2% | –

Row | Structure (SMILES) | activity change, negative = inhibition | Potency
18 | CC(C(=O)O)c1ccc(/C=C2\CCCCC2=O)cc1 (stereo not drawn) | -4.01% | –
19 | O=C1[C@@H]2[C@H]3CC[C@H](C3)[C@@H]2C(=O)N1CCCCN1CCN(c2ncccn2)CC1 | -8.2% | –
20 | CC(=O)[C@H]1CC[C@H]2[C@@H]3C=CC4=CC(=O)CC[C@@]4(C)[C@@H]3CC[C@]12C | 0.0062% | –
21 | CCCCNc1ccc(C(=O)OCCN(CC)CC)cc1 | -1.61% | –
22 | CC1CN(c2cc3c(cc2F)c(=O)c(C(=O)O)cn3-c2ccc(F)cc2F)CCN1 (stereo not drawn) | -3.57% [at 4.99 µM] | –
23 | COc1cc(C(=O)OC(COCCC(C)C)CN2CCOCC2)cc(OC)c1OC (stereo not drawn) | -4.8% | –
24 | O=C(CCC1CCN(Cc2ccccc2)CC1)c1ccc2c(c1)NCCCC2 | -9.04% | –
25 | CC(=O)Oc1ccc(C2(c3ccc(OC(C)=O)cc3)Oc3ccccc3NC2=O)cc1 | -12.9% | –
26 | CCN1CCN(c2cc(-c3ccc(F)cc3)c3c(n2)CCCCCC3)CC1 | -2.47% [at 25.8 µM] | –
27 | C=CC[N+]1([C@H]2C[C@H]3[C@@H]4CC[C@H]5C[C@H](OC(C)=O)[C@@H](N6CCCCC6)C[C@]5(C)[C@H]4CC[C@]3(C)[C@H]2OC(=O)CC)CCCCC1 | -0.881% | –
28 | O=C(CCCCCCCCC#CI)Oc1ccccc1 | -13.9% | –
29 | CCN(CC)CCOc1ccc(/C(=C(\Cl)c2ccccc2)c2ccccc2)cc1 | -14.7% | –
30 | CCOC(=O)C(=O)CCCCCCl | 0.643% | –
31 | C[C@@H](O[C@H]1OCCN(Cc2n[nH]c(=O)[nH]2)[C@H]1c1ccc(F)cc1)c1cc(C(F)(F)F)cc(C(F)(F)F)c1 | -23.2% | –
32 | CO/N=C(/C(=O)N[C@@H]1C(=O)N2C(C(=O)O)=C(Cn3nnc(C)n3)CS[C@H]12)c1csc(N)n1 | -4.25% | –
33 | CCCCOC(=O)CCCCCCCCC(=O)OCCCC | -1.19% | –
34 | CCN1C(=O)c2ccccc2C1Nc1ccc(OCCN2CCCCC2)cc1 (stereo not drawn) | -2.9% | –

Test system: Zika virus NS2B-NS3 protease (unlinked complex)
Test: Primary screen GU Rhodamine qHTS for Zika virus inhibitors: Unlinked NS2B-NS3 protease assay (AID 1347159); also: % is scaled to controls: 0 for no effect and ±100 for the full control effect; nearly all actives have a fitted effect of over 60% in size
Settings: Recombinant ZIKV NS2B-NS3 protease, Rhodamine110 substrate fluorescence; series mostly up to 107 µM; activity change, negative = inhibition: at the top concentration
How it was run: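 In dose–response format, inhibition of unlinked protease (25 nM) was measured with 1.5 microM bis-peptide Rhodamine110 substrate. Aprotinin served as the intraplate control.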

Row | Structure (SMILES) | activity change, negative = inhibition [%]
35 | O=[N+]([O-])c1nccn1CO[C@@H](CO)[C@H](O)CO | -15.4
36 | O=C1CC[C@H](C(=O)N2CCCCC2)N1 | -15.3
37 | OC1(c2ccc(Cl)c(C(F)(F)F)c2)CCN(CCCC(c2ccc(F)cc2)c2ccc(F)cc2)CC1 | 231
38 | CCC(C(=O)NC(=O)NC(C)=O)c1ccccc1 (stereo not drawn) | -13.5
39 | CC(=O)OCC(=O)Nc1cc(C#N)cc(NC(=O)COC(C)=O)c1Cl | 65.6
40 | CCOC(=O)c1ccc(NC(=O)CN2CCCCC2)cc1 | 8.94
41 | CC(C)(C)c1nnc(NS(=O)(=O)c2ccccc2)s1 | 0
42 | CCOC(=O)c1ccc(OCCN2C[C@H](O)[C@@H](O)[C@H](O)[C@H]2CO)cc1 | 0
43 | CC1c2ccccc2CN1NC(=O)c1ccc(Cl)c(S(N)(=O)=O)c1 (stereo not drawn) | 0
44 | O=C(O)CNC(=O)CNC(=O)CNC(=O)CSC(=O)c1ccccc1 | 0
45 | CC(=O)Nc1ccn(C2COC(COC(=O)c3ccccc3)O2)c(=O)n1 (stereo not drawn) | 0
46 | O=C(O)Cc1ccccc1Oc1ccc(Cl)cc1Cl | 14.2
47 | C=CCOc1cc(Cl)ccc1C(=O)NCCN(CC)CC | 0
48 | Nc1c(NC/C=C\COc2cc(CN3CCCCC3)ccn2)c(=O)c1=O | 0
49 | COC(=O)C1=C(C)NC(COC(N)=O)=C(C(=O)OC(C)C)C1c1cccc(Cl)c1Cl (stereo not drawn) | 0
50 | CO[C@]1(NC(=O)CSC(F)F)C(=O)N2C(C(=O)O)=C(CSc3nnnn3CCO)CO[C@H]21 | 42.7
51 | Cc1cccc(N(C)C(=S)Oc2ccc3c(c2)CCC3)c1 | 0

Row | Structure (SMILES) | activity change, negative = inhibition [%]
52 | CN1CCC(N(Cc2cccs2)c2ccccc2)CC1 | 0
53 | CC(C(=O)O)c1ccc(/C=C2\CCCCC2=O)cc1 (stereo not drawn) | -22.3
54 | O=C1[C@@H]2[C@H]3CC[C@H](C3)[C@@H]2C(=O)N1CCCCN1CCN(c2ncccn2)CC1 | -6.08
55 | CN(C)C(=O)CNC(=O)Cc1ccccc1 | 23.5
56 | CC(=O)[C@H]1CC[C@H]2[C@@H]3C=CC4=CC(=O)CC[C@@]4(C)[C@@H]3CC[C@]12C | -16.4
57 | CCCCNc1ccc(C(=O)OCCN(CC)CC)cc1 | 0
58 | CC1CN(c2cc3c(cc2F)c(=O)c(C(=O)O)cn3-c2ccc(F)cc2F)CCN1 (stereo not drawn) | 0
59 | COc1cc(C(=O)OC(COCCC(C)C)CN2CCOCC2)cc(OC)c1OC (stereo not drawn) | 6.77
60 | O=C(CCC1CCN(Cc2ccccc2)CC1)c1ccc2c(c1)NCCCC2 | 3.82
61 | CC(=O)Oc1ccc(C2(c3ccc(OC(C)=O)cc3)Oc3ccccc3NC2=O)cc1 | 0
62 | CCN1CCN(c2cc(-c3ccc(F)cc3)c3c(n2)CCCCCC3)CC1 | 0
63 | C=CC[N+]1([C@H]2C[C@H]3[C@@H]4CC[C@H]5C[C@H](OC(C)=O)[C@@H](N6CCCCC6)C[C@]5(C)[C@H]4CC[C@]3(C)[C@H]2OC(=O)CC)CCCCC1 | -3.77
64 | O=C(CCCCCCCCC#CI)Oc1ccccc1 | 37.9
65 | O=C1NC2CCCCN2C12CCN(CCCN1c3ccccc3CCc3ccc(Cl)cc31)CC2 (stereo not drawn) | 34.9
66 | CCN(CC)CCOc1ccc(/C(=C(\Cl)c2ccccc2)c2ccccc2)cc1 | 112
67 | CO/N=C(/C(=O)N[C@@H]1C(=O)N2C(C(=O)O)=C(Cn3nnc(C)n3)CS[C@H]12)c1csc(N)n1 | 3.56
68 | CCN1C(=O)c2ccccc2C1Nc1ccc(OCCN2CCCCC2)cc1 (stereo not drawn) | -18.3
